From PubChem BioAssay AID504848 (National Center for Advancing Translational Sciences (NCATS), 2011)
The campaign covered roughly 2,300 compounds. About 1,400 (61%) were called active. Inconclusive results (about 29%) are left out. The set was probably picked from earlier hits. This is one part of the list. Values without a mark were called inactive. The call rests on the fitted dose curve; in most records, active means well fitted inhibition curve with a large enough effect; inconclusive means small, poorly fitted or top-dose-only effect, or effect the other way; inactive means no such curve, though single readings can be large or run the other way.

Assay: Confirmation screen for delayed death inhibitors of the malarial parasite plastid, 96 hour incubation; further: nearly all actives have a fitted effect of over 60% in size
Details: P. falciparum luciferase growth in erythrocytes; series mostly up to 28.7 µM; activity change, negative = inhibition: at the top concentration
Method in brief: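 Two-generation (96 h, 37 C) exposure of P. falciparum carrying an integrated firefly luciferase reporter in erythrocytes, 0.1% parasitemia and 2% hematocrit final, Albumax-supplemented RPMI. Luminescence decrease measures growth inhibition.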
On the % scale 0 is the no-effect control and ±100 the full control effect; potency means the concentration at half of the fitted maximal effect.

SMILES	Potency	activity change, negative = inhibition
O=C(NCc1ccccn1)c1cc(-c2ccc(-c3ccccc3)cc2)nc2ccccc12	15.8 µM (active)	
CCOc1ccc(-n2c(N)c(-c3nc4ccccc4n3C)c3nc4ccccc4nc32)cc1	3.98 µM (active)	
CCc1ccc(-c2cn(C3CCCCC3)c(=S)[nH]2)cc1	6.31 µM (active)	
Cc1nn(Cc2ccccc2Cl)c(C)c1C(=O)Nc1nnc(C2CC2)s1	11.2 µM (active)	
COc1cccc(NC(=O)CSc2nc3ccccc3nc2N2CCCC2)c1	12.6 µM (active)	
O=C(c1ccc(S(=O)(=O)Cc2cc(F)ccc2F)c([N+](=O)[O-])c1)N1CCCC1	7.94 µM (active)	
CSc1ccc(/C=C/C(=O)c2ccc(NC(=O)C(C)C)cc2)cc1		-105%
CCN(CC)Cc1cc2[nH]c3c4ccc(Cl)cc4ncc3c2cc1OC	0.199 µM (active)	
COCCNC(=O)c1cccc(OC2CCN(Cc3ccc(C(C)C)cc3)CC2)c1	11.2 µM (active)	
O=C(NNc1c2ccccc2nc2ccccc12)C(O)c1ccccc1 (stereo unspecified)	10 µM (active)	
Brc1ccccc1-c1nnc(COc2ncnc3c2cnn3-c2ccccc2)o1		-8.78%
COc1cccc(F)c1C(C[N+](=O)[O-])c1c(N)n(C)c(=O)n(C)c1=O (stereo unspecified)	3.98 µM (active)	
CCC(=O)N1CCc2cc(Br)cc(S(=O)(=O)NCc3ccco3)c21	12.6 µM (active)	
COc1cccc(Nc2ccc(N3CCCCC3)cc2)c1OC	0.355 µM (active)	
Cc1ccc(C(=O)C(C(=O)/C=C/c2ccccc2)=C2SCCCS2)cc1	7.94 µM (active)	
O=C(Nc1cccc(Br)c1)c1ccc2snnc2c1		-6.94%
COC(=O)c1ccccc1SC1CC(=O)N(c2ccccc2)C1=O (stereo unspecified)		-1.25%
CC(C)CC1c2[nH]c3ccccc3c2CCN1CCCn1cccn1 (stereo unspecified)	8.91 µM (active)	
Nc1nnnn1/N=C/C(Br)=C/c1ccccc1	12.6 µM (active)	
Cc1csc(NC(=O)Cc2coc3cc(C)c(C(C)C)cc23)n1	12.6 µM (active)	
Cc1cc(C)cc(NC(=O)c2cc(S(=O)(=O)NCc3ccco3)ccc2F)c1		-53.2%
CCOc1ccc(CN2CCN(Cc3ccc4cc(F)ccc4n3)CC2CCO)cc1 (stereo unspecified)	14.1 µM (active)	
CCOc1ccc2c(c1)C(c1ccccc1)=NNC(c1ccccc1)=N2	10 µM (active)	
Cn1c(/C=C/c2ccc(Cl)cc2)c([N+](=O)[O-])c(=O)n(C)c1=O	6.31 µM (active)	
Cc1ccc2c(c1)c1c3n2CCN(C(=O)CCl)C3CCC1 (stereo unspecified)	14.1 µM (active)	
C[C@@H](CN1C2=NC[C@H](Cc3ccc(O)cc3)N2C[C@H]1Cc1ccc(O)cc1)NC(=O)CCC1CCCCC1	5.62 µM (active)	
